“And” between values parts separate entries of the source, which are not always exact repeats. Identical values can stand only once. Inconclusive results are not listed. The source made the active and inactive calls. Unless noted, the call rests on the fitted dose curve; in most records, active means well fitted curve in the direction sought with a large enough effect; inconclusive means small, poorly fitted or top-dose-only effect, or another doubt; inactive means no such curve, though single readings can be large; an effect the other way counts as inactive or inconclusive.
Columns and labels:
[1] = molecular target: Arylsulfatase A (Homo sapiens) (UniProt P15289); experiment: qHTS screen for enhancers of Arylsulfatase A (ASA1): LOPAC Validation Assay (AID 720538)
How it was run: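 Cell-based enhancement test: residual ASA activity in SV40-transformed I179S patient fibroblasts is measured by pNCS turnover (0.5mM final, 14h, room temperature) following 48h compound incubation; higher fluorescence indicates activation.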

[2] = qHTS for compounds that reverse cellular toxicity of Amyloid beta (A-beta) peptide in yeast: LOPAC Validation Assay (AID 720559);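 further: plate controls were DMSO for no effect and equimolar ferric chloride plus clioquinol rescue for full effect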
How it was run: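 Here, A-beta-toxic yeast grow with test compounds at 30 C for 48 hr before optical density at 600 nm is recorded; data are normalized against DMSO and the FeCl3-clioquinol control.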

[3] = qHTS for Activators of Parkin Expression: LOPAC Validation Assay (NLuc Reporter) (AID 720572)
How it was run: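 Compound effects on Parkin promoter activity were measured as NanoLuc luminescence after 24 h at 37 C. The neuronal reporter line also carried FLuc, which was read first. LOPAC compounds were tested at 7 concentrations, with normalization to DMSO (0%) and positive control (100%).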

[4] = qHTS for Activators of Parkin Expression: LOPAC Validation Assay (FLuc Reporter) (AID 720573)
How it was run: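 Readout is FLuc luminescence from neuronal reporter cells (Parkin promoter, FLuc plus NLuc) after 24 h compound exposure in dose response. Values normalized to neutral DMSO and positive-control compounds.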

[5] = molecular target: T1, Hexokinase-4 (Homo sapiens) + Glucokinase regulatory protein (Homo sapiens) (UniProt P35557+Q14397); experiment: qHTS assay for inhibitors of recombinant human GCK-GKRP interaction: Diaphorase-coupled assay (AID 743205)
How it was run: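 Signal derives from resorufin generated by diaphorase, linked to GCK turnover of glucose (5 mM) and ATP (0.4 mM). Enzyme complex was added after a 20-minute compound preincubation and monitored for 30 minutes.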

[6] = molecular target: T1, Hexokinase-4 (Homo sapiens) + Glucokinase regulatory protein (Homo sapiens); experiment: qHTS assay for inhibitors of recombinant human GCK-GKRP interaction: ADP-Glo assay (AID 743206);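 further: plate controls were DMSO plus enzyme for no effect and no enzyme for full effect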
How it was run: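 Pin-transferred compounds meet a 15 nM GST-GCK/15 nM FLAG-GKRP/2 uM S6P mix (dispense concentrations). ATP is then added to 0.4 mM final with 5 mM glucose, and the reaction runs 60 min at room temperature. ADP is quantified luminescently.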

[7] = molecular target: T1, Hexokinase-4 (Homo sapiens) + Glucokinase regulatory protein (Homo sapiens); experiment: qHTS assay for inhibitors of recombinant human GCK-GKRP interaction: HTRF assay (AID 743207);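 further: 0% = DMSO with GCK present and -100% = DMSO wells lacking GCK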
How it was run: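 Titration screening format: recombinant GST-GCK and FLAG-GKRP at 5 nM, S6P at 2 uM, labelled anti-tag antibodies, 60 min at RT, dual-wavelength HTRF readout.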

[8] = qHTS Assay for Identifying Gametocytocidal Compounds (AID 743244); further: potency means the concentration at half of the fitted maximal effect;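 on max response: on the % scale 0 is the no-effect control and ±100 the full control effect; actives lower the fluorescent signal which means gametocytes are killed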; conditions: P. falciparum 3D7 stage III-V gametocytes, alamarBlue, 72 h; max response: hits give low values
How it was run: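 Viability read-out was resazurin reduction (alamarBlue, 24 h) measured at Ex 525/Em 598 nm. Beforehand, late-stage (III-V) 3D7 P. falciparum gametocytes at 20,000 cells/well were incubated with compound 72 h at 37C under 5% CO2.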

[9] = molecular target: Peroxisome proliferator-activated receptor alpha (Homo sapiens) (UniProt Q07869); experiment: qHTS assay for small molecule agonists of the peroxisome proliferator-activated receptor alpha (PPARalpha) signaling pathway (AID 651778); conditions: PathHunter PPARalpha complementation, chemiluminescence, 6 h; hits give high values; further: % of control where 0% means no effect
How it was run: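 Chemiluminescence from complemented enzyme reported PPARalpha activation in cells after 6 hr of compound treatment at 37 C. The detection reagent was incubated for 60 min at room temperature, and compounds were scored as agonists.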

[10] = qHTS assay for small molecule agonists of the antioxidant response element (ARE) signaling pathway measured by Nrf2-dependant transcriptional activity - cell viability counter screen (AID 720653; active means well fitted curve in the direction sought with a large enough effect in the repeat runs; an effect the other way counts as inactive or inconclusive; further: on the % scale 0 is the no-effect control and ±100 the full control effect); conditions: ARE-bla HepG2 viability, CellTiter-Glo ATP luminescence, 16 h; max response: hits give low values
How it was run: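 Cytotoxicity counter screen: intracellular ATP quantified by CellTiter-Glo luminescence in the same ARE-bla HepG2 plates, after 16 h compound exposure and a 2 h beta-lactamase substrate step.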

[11] = qHTS assay for cell viability of HEK293 cells (AID 743288); conditions: ATP luminescence (CellTiter-Glo), 18 h; max response: hits give low values; further: on the % scale 0 is the no-effect control and ±100 the full control effect; nearly all actives have a fitted effect of over 50% in size
How it was run: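 HEK293, 18 h, 37 C, ATP luminescence. Cells at 2,000/well were allowed at least 5 h to settle before dosing; CellTiter-Glo developed 30 min at RT.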

[12] = qHTS assay for cell viability of the p53RE-bla HCT-116 cell line (AID 743292); further: on the % scale 0 is the no-effect control and ±100 the full control effect; nearly all actives have a fitted effect of over 55% in size
How it was run: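 HCT-116 p53RE-bla cells seeded 4,000/well; 5 h at 37 C; compound (DMSO) added; 16 h at 37 C; CellTiter-Glo added, 30 min RT; luminescence read.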

[13] = qHTS assay to identify small molecules that stimulate interleukin-8 (IL-8) secretion (AID 651758; active means well fitted activation curve with a large enough effect in the signal ratio; the % refers to the signal ratio; further: 0% is about no effect)
How it was run: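 Secreted IL-8 measured homogeneously by TR-FRET (two labelled anti-IL-8 antibodies, 1-3 h at room temperature) after a 16 h, 37 C compound treatment of THP-1 cells at 2000 cells/well.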

[14] = molecular target: Nuclear receptor ROR-gamma (Homo sapiens) (UniProt P51449); experiment: qHTS assay for small molecule antagonists of the retinoid-related orphan receptor gamma (ROR-gamma) signaling pathway (AID 651802);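 further: CHO cells with doxycycline-induced ROR-gamma expression; luciferase reporter luminescence driven by ROR response element; series mostly up to about 92 µM; on the % scale 0 is the no-effect control and ±100 the full control effect; nearly all actives have a fitted effect of over 60% in size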
How it was run: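 Doxycycline-induced reporter activity in engineered CHO cells (TET-inducible ROR, RORE-LUC) was measured by luminescence after 16hr compound exposure at 37C.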

[15] = qHTS assay for small molecule agonists of the antioxidant response element (ARE) signaling pathway measured by Nrf2-dependant transcriptional activity (AID 720636; active means well fitted curve in the direction sought with a large enough effect in the repeat runs; an effect the other way counts as inactive or inconclusive;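 further: HepG2 cells with an ARE-driven luciferase reporter; % of control where 0% means no effect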)
How it was run: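 Cells: ARE-luc HepG2 with Nrf2-responsive luciferase. Medium contained 1% dialyzed FBS. Compound exposure lasted 16 hr at 37 C and 5% CO2, followed by ONE-Glo luciferase detection.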

[16] = qHTS assay for small molecule antagonists of the retinoid-related orphan receptor gamma (ROR-gamma) signaling pathway - cell viability counter screen (AID 720652; active means well fitted curve in the direction sought with a large enough effect in the repeat runs; an effect the other way counts as inactive or inconclusive;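 further: CHO reporter cells with doxycycline-induced ROR-gamma expression; series mostly up to about 92 µM; compound exposure lasted 16 hr before ATP read; on the % scale 0 is the no-effect control and ±100 the full control effect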)
How it was run: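 ATP-based viability readout in the ROR-gamma reporter CHO cells after 16 hr compound exposure under doxycycline induction.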

[17] = molecular target: Tyrosine-protein kinase Yes (Homo sapiens) (UniProt P07947); experiment: qHTS for small molecule inhibitors of Yes1 kinase: Primary Screen (AID 686947); further: potency means the concentration at half of the fitted maximal effect; nearly all actives have a fitted effect of over 60% in size
How it was run: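 In this qHTS format, inhibition is expressed relative to DMSO controls with enzyme (maximum) and without enzyme (minimum). The 60 min room-temperature reaction uses 0.1 mM ATP, with ADP detected by luminescence.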

[18] = qHTS for small molecule inhibitors of Yes1 kinase: Counter Assay (AID 686950);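 further: no kinase present so only ADP-Glo detection of a fixed ADP amount is tested; luminescence from ADP-Glo reporting ADP in a fixed ATP and ADP mixture; series mostly up to about 77 µM; 0% = DMSO wells with ATP plus ADP and -100% = ATP-only wells without ADP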
How it was run: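 ADP-Glo luminescence read after a 60 min room-temperature incubation of compound with an ATP/ADP mix (0.08 mM/0.02 mM) and no kinase, following a 20 min compound preincubation. Signal scaled between ATP+ADP (max) and 0.1 mM ATP-only (min) wells; Tris pH 7.5, Mg2+, DTT.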

Peroxisome proliferator-activated receptor alpha (Homo sapiens), sequence (Q07869 whole entry, looked up): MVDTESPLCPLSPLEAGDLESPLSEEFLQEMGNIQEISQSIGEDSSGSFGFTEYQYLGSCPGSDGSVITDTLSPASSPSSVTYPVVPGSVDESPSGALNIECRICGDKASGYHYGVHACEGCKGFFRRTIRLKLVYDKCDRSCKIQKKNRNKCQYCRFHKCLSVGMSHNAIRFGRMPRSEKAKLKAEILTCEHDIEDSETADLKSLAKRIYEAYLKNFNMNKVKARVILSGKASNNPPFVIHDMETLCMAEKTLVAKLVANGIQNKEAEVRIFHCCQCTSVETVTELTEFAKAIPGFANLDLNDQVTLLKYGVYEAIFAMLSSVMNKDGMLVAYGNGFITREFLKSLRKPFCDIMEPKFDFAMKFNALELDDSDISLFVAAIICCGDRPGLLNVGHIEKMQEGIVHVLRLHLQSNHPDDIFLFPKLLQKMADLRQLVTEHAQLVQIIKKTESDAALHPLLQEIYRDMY
T1 sequence (P35557 whole entry, looked up): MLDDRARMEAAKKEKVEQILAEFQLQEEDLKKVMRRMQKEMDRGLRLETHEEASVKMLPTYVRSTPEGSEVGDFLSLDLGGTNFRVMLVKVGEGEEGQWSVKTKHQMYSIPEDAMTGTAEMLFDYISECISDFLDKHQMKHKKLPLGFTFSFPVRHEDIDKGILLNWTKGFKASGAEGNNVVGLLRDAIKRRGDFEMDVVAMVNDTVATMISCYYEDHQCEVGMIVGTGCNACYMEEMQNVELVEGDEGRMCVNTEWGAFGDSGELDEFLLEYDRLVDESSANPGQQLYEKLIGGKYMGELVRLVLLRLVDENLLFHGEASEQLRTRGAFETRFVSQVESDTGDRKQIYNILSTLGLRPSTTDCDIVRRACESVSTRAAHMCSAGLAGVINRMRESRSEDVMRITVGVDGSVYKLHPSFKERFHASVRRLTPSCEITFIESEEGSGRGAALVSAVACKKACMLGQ
T1 sequence (Q14397 whole entry, looked up): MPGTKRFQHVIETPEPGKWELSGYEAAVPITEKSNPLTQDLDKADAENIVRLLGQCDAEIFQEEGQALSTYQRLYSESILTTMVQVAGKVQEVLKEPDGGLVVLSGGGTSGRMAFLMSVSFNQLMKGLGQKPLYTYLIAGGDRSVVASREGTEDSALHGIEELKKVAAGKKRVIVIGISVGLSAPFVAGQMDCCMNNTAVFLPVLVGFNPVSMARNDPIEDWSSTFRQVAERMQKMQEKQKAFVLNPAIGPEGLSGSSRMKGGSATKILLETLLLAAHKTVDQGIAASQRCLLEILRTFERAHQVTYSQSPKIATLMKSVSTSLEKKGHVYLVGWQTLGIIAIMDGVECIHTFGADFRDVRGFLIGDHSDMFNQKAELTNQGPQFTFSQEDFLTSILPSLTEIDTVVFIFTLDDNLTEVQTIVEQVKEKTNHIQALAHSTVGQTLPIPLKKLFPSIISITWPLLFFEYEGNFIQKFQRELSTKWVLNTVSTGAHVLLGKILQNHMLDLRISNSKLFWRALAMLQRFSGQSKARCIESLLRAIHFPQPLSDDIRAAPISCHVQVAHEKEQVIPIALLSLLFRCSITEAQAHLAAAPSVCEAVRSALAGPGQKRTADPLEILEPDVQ
Arylsulfatase A (Homo sapiens), sequence (P15289 whole entry, looked up): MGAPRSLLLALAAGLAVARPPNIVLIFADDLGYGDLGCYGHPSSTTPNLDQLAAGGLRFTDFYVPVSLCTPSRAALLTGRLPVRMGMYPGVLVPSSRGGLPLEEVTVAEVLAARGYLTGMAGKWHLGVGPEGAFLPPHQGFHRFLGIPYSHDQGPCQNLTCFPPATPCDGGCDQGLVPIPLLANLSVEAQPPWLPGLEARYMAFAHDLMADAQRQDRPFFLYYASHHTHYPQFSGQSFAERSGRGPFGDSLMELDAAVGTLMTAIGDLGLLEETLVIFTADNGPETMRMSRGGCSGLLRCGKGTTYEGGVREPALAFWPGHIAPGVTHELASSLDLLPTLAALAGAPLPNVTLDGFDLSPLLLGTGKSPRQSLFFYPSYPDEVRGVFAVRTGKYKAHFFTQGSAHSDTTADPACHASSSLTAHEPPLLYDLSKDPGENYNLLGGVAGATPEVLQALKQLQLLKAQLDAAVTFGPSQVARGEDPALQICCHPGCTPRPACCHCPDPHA
Nuclear receptor ROR-gamma (Homo sapiens), sequence (P51449 whole entry, looked up): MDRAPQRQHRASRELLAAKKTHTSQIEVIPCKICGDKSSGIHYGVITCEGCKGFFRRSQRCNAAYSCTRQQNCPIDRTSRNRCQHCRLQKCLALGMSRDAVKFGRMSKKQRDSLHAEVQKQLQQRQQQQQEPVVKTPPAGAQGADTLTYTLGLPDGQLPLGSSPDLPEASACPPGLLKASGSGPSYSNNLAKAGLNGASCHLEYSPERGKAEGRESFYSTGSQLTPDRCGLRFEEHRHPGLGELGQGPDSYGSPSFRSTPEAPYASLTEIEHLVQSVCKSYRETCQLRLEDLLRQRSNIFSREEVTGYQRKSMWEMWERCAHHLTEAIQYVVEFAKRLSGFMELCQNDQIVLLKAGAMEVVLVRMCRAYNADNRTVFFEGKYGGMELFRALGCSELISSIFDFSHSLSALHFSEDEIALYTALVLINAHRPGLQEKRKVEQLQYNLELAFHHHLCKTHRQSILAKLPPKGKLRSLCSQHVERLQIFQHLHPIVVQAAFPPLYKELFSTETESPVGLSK
Tyrosine-protein kinase Yes (Homo sapiens), sequence (P07947 whole entry, looked up): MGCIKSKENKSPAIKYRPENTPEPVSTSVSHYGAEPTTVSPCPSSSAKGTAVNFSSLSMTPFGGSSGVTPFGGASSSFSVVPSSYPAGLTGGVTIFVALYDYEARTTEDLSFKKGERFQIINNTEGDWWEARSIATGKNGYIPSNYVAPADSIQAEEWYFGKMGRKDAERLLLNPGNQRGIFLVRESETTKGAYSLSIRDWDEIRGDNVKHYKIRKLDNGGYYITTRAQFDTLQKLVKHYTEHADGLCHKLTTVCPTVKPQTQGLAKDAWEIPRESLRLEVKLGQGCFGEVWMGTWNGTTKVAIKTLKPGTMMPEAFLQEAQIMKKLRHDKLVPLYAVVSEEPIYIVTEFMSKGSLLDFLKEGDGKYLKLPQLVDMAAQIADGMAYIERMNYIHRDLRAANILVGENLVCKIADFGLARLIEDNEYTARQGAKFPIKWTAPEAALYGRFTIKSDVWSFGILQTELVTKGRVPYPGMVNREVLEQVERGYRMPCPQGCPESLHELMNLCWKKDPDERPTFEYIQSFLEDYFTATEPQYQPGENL

CN(C)CCN(Cc1cccs1)c1ccccn1
inactive: Potency [1] | outcome [2] | Potency [3] | outcome [4] | outcome [5] | outcome [6] | Potency [7] | max response [8] -13% and 5.58%

Cc1ccc(S(=O)(=O)NC(=O)NN2CCCCCC2)cc1
inactive: max response [9] -0.39% | outcome [2] | Potency [3] | outcome [4] | max response [10] 1.34% | outcome [5] | outcome [6] | Potency [7] | max response [8] -5.27% and 9.03% | max response [11] -0.908% | outcome [12]

CC(=O)[C@]1(O)Cc2c(O)c3c(c(O)c2[C@@H](O[C@H]2C[C@H](N)[C@H](O)[C@H](C)O2)C1)C(=O)c1ccccc1C3=O
inactive: Potency [1] | outcome [2] | Potency [3] | outcome [4] | outcome [5] | outcome [6] | Potency [7]
active: Potency [8] 6.31 µM and 1.12 µM

CC(=O)OC(C)C[N+](C)(C)C (centres undefined)
inactive: Potency [1] | outcome [2] | Potency [3] | outcome [4] | outcome [5] | outcome [6] | Potency [7] | max response [8] -4.19% and 23.1%

COc1ccc(CN(CCN(C)C)c2ccccn2)cc1
inactive: Potency [13] | max response [9] -5.33% | Potency [14] | Potency [1] | outcome [2] | Potency [3] | outcome [15] | outcome [16] | max response [10] -3.41% | outcome [5] | outcome [6] | Potency [7] | max response [8] -1.15% and 9.8% | max response [11] -9.66% | outcome [12]

Cc1cc(C)c(/C=C2\C(=O)Nc3ccccc32)[nH]1
inactive: outcome [18] | Potency [1] | outcome [2] | Potency [3] | outcome [5] | outcome [6] | Potency [7] | max response [8] -7.62% and 20.5%
active: Potency [17] 1370 nM

C[C@]12C=CC(=O)C=C1CC[C@H]1[C@@H]3C[C@@H](O)[C@](O)(C(=O)CO)[C@@]3(C)C[C@H](O)[C@@]12F
inactive: max response [9] 4.65% | Potency [1] | outcome [2] | Potency [3] | outcome [4] | outcome [15] | max response [10] -0.0511% | outcome [5] | outcome [6] | Potency [7] | max response [8] 20.4% and -3.94% | max response [11] -7.12% | outcome [12]

CC(C)(Oc1ccc(CCNC(=O)c2ccc(Cl)cc2)cc1)C(=O)O
inactive: max response [9] 9.62% | Potency [1] | outcome [2] | Potency [3] | outcome [4] | outcome [15] | max response [10] -11.9% | outcome [6] | Potency [7] | max response [8] 5.91% and 17.9% | max response [11] -0.154% | outcome [12]

From PubChem BioAssay (NCATS)
